GPT2 inh = blocks human glutamate pyruvate transaminase 2. 100,000 compounds, 0.25% hits. Potency, µM (titrated, usually from 57.7 µM), for inactives: top-dose activity change, negative = inhibition, actives largely listed as inhibitors. Recombinant GPT2, coupled pyruvate oxidase/HRP Amplex Red fluorescence. Q8TD30; note: nearly all actives have a fitted effect of over 60% in size
Target sequence (Q8TD30 whole entry, looked up): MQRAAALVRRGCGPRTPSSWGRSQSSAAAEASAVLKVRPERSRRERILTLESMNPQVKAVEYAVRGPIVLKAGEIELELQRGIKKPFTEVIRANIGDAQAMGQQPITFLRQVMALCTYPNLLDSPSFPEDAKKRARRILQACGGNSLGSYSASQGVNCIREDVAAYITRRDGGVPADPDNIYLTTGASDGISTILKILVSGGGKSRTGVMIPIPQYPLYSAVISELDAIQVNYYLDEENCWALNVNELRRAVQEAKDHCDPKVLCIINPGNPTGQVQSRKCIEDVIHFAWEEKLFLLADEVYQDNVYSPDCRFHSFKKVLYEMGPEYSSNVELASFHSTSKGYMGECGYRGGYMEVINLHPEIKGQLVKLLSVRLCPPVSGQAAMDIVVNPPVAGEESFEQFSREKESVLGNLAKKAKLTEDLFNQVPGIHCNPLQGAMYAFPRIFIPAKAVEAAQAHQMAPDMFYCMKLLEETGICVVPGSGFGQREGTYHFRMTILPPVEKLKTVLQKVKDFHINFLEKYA
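Fluorescence read-out: pyruvate from GPT2 turnover coupled to pyruvate oxidase, HRP and Amplex Red (0.2mM ThPP, 0.2U/mL PO and HRP, 50uM Amplex final). Substrates 250uM a-KG, 2mM L-alanine; enzyme 10ng/uL; 30 min RT.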
NPR1 antag = human Npr1 receptor antagonism | P16066 | HEK293 hNpr1 GloSensor cGMP, ANP-stimulated luminescence | Potency, µM (top dose mostly 46.3 µM), for the others: at the top dose activity change, negative = inhibition, actives largely listed as inhibitors | 76,000 compounds, 1.6% hits | AID 1347048; calls by dose curve; note: nearly all actives have a fitted effect of over 60% in size
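Compound pre-incubated 30 min at room temperature on GloSensor-loaded HEK293 cells stably carrying hNpr1 and the pGS-40F cGMP biosensor. Stimulation uses hNppA at 0.1 nM final; luminescence is taken at baseline and 20 min post-agonist.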
Luciferase inh = inhibitors of firefly (Photinus pyralis) luciferase | P08659 | purified P. pyralis luciferase, luminescence, biochemical | Potency, µM (series often up to 115 µM), hits mostly inhibitors | 76,000 compounds, 2.5% hits | AID 1347043; note: nearly all actives have a fitted effect of over 65% in size
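FLuc 10nM, D-luciferin 10uM, ATP 10uM, Mg acetate 10mM, Tris acetate pH 7.5, Tween/BSA; cpd qHTS; enzyme added last; CCD luminescence.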
3T3 cytotox = kills NIH 3T3 cells; Potency, µM (highest dose often 96.7 µM), for the others: at the top dose activity change, negative = cytotoxicity, actives largely listed as inhibitors; NIH 3T3 viability, CellTiter-Glo ATP luminescence, 48-72 h; 94,000 compounds, 4.3% hits; note: nearly all actives have a fitted effect of over 55% in size
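Cytotoxicity is measured as loss of cellular ATP: NIH 3T3 cells (400/well) are exposed to compound for 48 or 72 hr at 37 °C, then CellTiter-Glo luminescence is imaged after 10 min at room temperature.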
HEK cytotox = HEK 293 cell cytotoxicity; HEK 293 viability, ATP luminescence (CellTiter-Glo), 48-72 h; Potency, µM (top dose mostly 115 µM), inactives show at the highest dose activity change, negative = cytotoxicity, usual class: inhibitors; 94,000 compounds, 6.6% hits; AID 1345083; note: nearly all actives have a fitted effect of over 60% in size
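HEK 293 cells seeded at 250 cells/well were exposed to compound for 48 or 72 hr at 37 degree Celsius. Viability taken as ATP content by CellTiter-Glo luminescence.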
The depositor's hits bear a star; i = inactive; ? = inconclusive; nt = not tested or not shown; [ ] = remark or other dose. Hits are enriched below; roughly 10% of the tested compounds scored in any of these assays. Unless noted, calls come from the whole dose curve; as a rule, active = well fitted curve in the direction sought with a large enough effect; inconclusive = small, poorly fitted or top-dose-only effect, or another doubt; inactive = no such curve, though single readings can be large; an effect the other way counts as inactive or inconclusive. % is set by controls: 0 for no effect and ±100 for the full control effect; potency is the fitted concentration of half-maximal effect.

SMILES | GPT2 inh | NPR1 antag | Luciferase inh | 3T3 cytotox | HEK cytotox
CN1c2cc(C(=O)N3CCN(c4ccccn4)CC3)ccc2C(=O)N2CCCCC21 (centres undefined) | i | 0% | i | -30% | ?
Cc1cccc(CNC(=O)Cc2ccc(N(Cc3ccccc3)C(=O)c3ccco3)cc2)c1 | i | -3% | i | 45µM* | ?
O=C(CCc1ccc(O)cc1)N[C@H]1CC[C@H](Nc2nccc(-c3cccnc3)n2)C1 | -24% | -12% | i | 50µM* | 40µM*
CCN(Cc1nc2ccccc2[nH]1)CC1CCCN(CCc2cccc(F)c2)C1 (centres undefined) | -12% | -15% | i | ? | ?
CC(C)CCN1CCOc2cc(C(=O)Nc3ccc4cn[nH]c4c3)ccc2C1 | 2%[88.5 µM] | -24%[70.6 µM] | ? | ? | 89µM*
CCC(=O)N1CCN(c2nc3c(s2)CC(C(=O)Nc2ccc(F)cc2F)CC3)CC1 (centres undefined) | i | ? | i | ? | 10µM*
COc1ccc(C(=O)Nc2ccc3c(c2)CN(Cc2ccc(OC)cc2OC)C(=O)CO3)cc1 | 0% | -2% | ? | ? | ?
C#CCNC(=O)C1CCCCN1Cc1ccc(-c2ccsc2)cc1 (centres undefined) | -4% | nt | nt | -39% | 40µM*
CN(C)c1ccc(C(=O)N2CCC3(CC2)NC(=O)N(Cc2ccccc2)C3=O)cc1 | i | 1% | i | -9% | 2%
COc1cccc(-c2cc(C(=O)NCc3c(C)cc(C)[nH]c3=O)c3c(c2)N(C(C)C)CCO3)c1OC | 0% | 1% | i | ? | 79µM*
Cc1ccc(Nc2ccnc(N3CCCC(C(=O)NC(C)C)C3)n2)cc1 (centres undefined) | -6% | nt | nt | ? | ?
Cc1noc(C)c1Cc1ccc(C(=O)N2CCC3(CC2)CC(Cc2ccc(F)cc2)CCO3)o1 (centres undefined) | i | nt | nt | ? | 28µM*
Cc1ccc(C(=O)N2CCCCCCNC(=O)[C@@H]3C[C@@H](c4nc(Cc5ccccc5)no4)C[C@@H]32)s1 | i | 0% | i | ? | 79µM*
O=C(NC[C@H]1Cn2c(-c3cccc(Cl)c3)cnc2CO1)Nc1ccccc1 | -9%[88.5 µM] | ? | i | ? | 100µM*
COc1ccc(CNC(=O)C2CCCCN2Cc2ccc(-c3ccsc3)cc2)cc1OC (centres undefined) | -11% | nt | nt | ? | 40µM*
CC1Oc2ccc(NC(=O)c3cccc(F)c3)cc2CN(Cc2ccc3c(c2)OCO3)C1=O (centres undefined) | i | -25% | i | ? | 40µM*
COCC(=O)N1CCC2(C1)C(=O)N(CCc1ccccc1)c1ccccc12 (centres undefined) | -12% | 1% | i | -17% | -23%
O=C(c1ccc(F)c(F)c1)N1CCN(c2cc(-c3ccc(F)cc3)[nH]n2)CC1 | -2% | ? | i | ? | ?
COCCn1ccc2c(C3=CCOCC3)nc(-c3cccc4[nH]ncc34)cc21 | 1%[88.5 µM] | -11%[70.6 µM] | i | ? | ?
COCCN1CCC2(C1)CN(C)c1ccc(C(=O)NCc3ccccc3)cc12 (centres undefined) | 3%[88.5 µM] | 3%[70.6 µM] | 20µM* | ? | ?
COc1cccc(-c2[nH]cnc2-c2ccccc2)c1OCCCN(C)C | -6% | -5% | i | -15% | -11%
CCOC(=O)C(Cc1cccc(N2CCN(C(=O)c3c(Cl)cccc3Cl)CC2)c1F)OC (centres undefined) | nt | nt | nt | ? | 79µM*
CC(=O)Nc1ccc(NC(=O)CN2C(=O)NC(c3ccc(C)cc3)C3=C2COC3=O)cc1 (centres undefined) | ? | -10% | ? | -21% | -7%
CC(C)NC(=O)C1CCC(=O)N1C1CCN(C(=O)c2cc(F)cc(F)c2)CC1 (centres undefined) | -5% | -13% | i | -6% | i
Cc1cccc(-c2cnc3n[nH]c(-c4ccccc4)c3n2)c1 | -7%[88.5 µM] | -12%[70.6 µM] | i | ? | 71µM*
SMILES | GPT2 inh | NPR1 antag | Luciferase inh | 3T3 cytotox | HEK cytotox
COc1ncccc1-c1n[nH]c2c1CC(=O)N(Cc1ccccc1)C2 | i | -8%[70.6 µM] | i | 25µM* | -20%[172 µM]
O=C(NC[C@H]1Cn2c(-c3ccc(Cl)cc3)cnc2CO1)Nc1ccccc1 | i | ? | i | ? | 63µM*
Cc1csc(NC(=O)c2nc3c(o2)CCN(Cc2ccc(C#N)cc2)CC3)n1 | 4%[88.5 µM] | ? | 22µM* | ? | ?
Cc1cc(C(=O)NCC(F)(F)F)c2c(C3CCNCC3)noc2n1 | i | nt | nt | -1% | 1%
Clc1ccc(-c2cnc([C@@H]3COCCN3C3CCCCC3)[nH]2)s1 | -2%[88.5 µM] | -29%[70.6 µM] | i | 79µM* | 79µM*
COc1ccc(CN2CC3(CCN(S(=O)(=O)Cc4ccccc4F)CC3)C2=O)cc1 | i | -17% | i | -32% | ?
c1cc(-c2cc(-c3ccncc3)c3cncn3c2)c2[nH]ccc2c1 | -22%[88.5 µM] | -24%[70.6 µM] | ? | 40µM* | 100µM*
Cc1ccccc1-c1noc(CNCc2nc3ccc(Cl)cc3[nH]2)n1 | -9% | -3% | i | ? | 79µM*
O=C(Nc1ccc2ncnc(N3CCCCC3)c2c1)c1ccsc1 | ? | -20% | i | 25µM* | 40µM*
COC(=O)c1ccc(COC[C@@H]2CN(C(C)C)S(=O)(=O)[C@H]2c2ccccc2)cc1 | nt | nt | nt | ? | 40µM*
CNC(=O)C1(C)CN(Cc2ccccc2)Cc2ccc(Nc3ccccc3)nc21 (centres undefined) | -1%[88.5 µM] | ? | ? | ? | 79µM*
OC(c1cccc(C(F)(F)F)c1)c1nc(Nc2cccc(Cl)c2)n[nH]1 (centres undefined) | i | ? | i | 50µM* | 63µM*
Cc1cc(=O)n(CC(=O)Nc2ccc(Cl)cc2)c(N2CCC(C)CC2)n1 | i | -19% | i | ? | 40µM*
COc1ccccc1-c1ccc2ncn(C3CC3)c(=O)c2n1 | -12%[88.5 µM] | 3%[70.6 µM] | i | ? | -3%[172 µM]
COC(=O)[C@@H]1Cc2ncn(Cc3ccc(Cl)cc3)c2CN1S(=O)(=O)c1cccc(C(F)(F)F)c1 | -19% | 0% | i | -18% | ?
COc1ccc(OCC(O)CN2CCC(O)CC2)c(CNCC2(O)CCCCC2)c1 (centres undefined) | i | 5% | i | -20% | -12%
COc1ccc(CN2CCC3(CC2)CC(=O)c2ccccc2O3)cc1 | i | -1%[70.6 µM] | i | -22%[138 µM] | -24%[172 µM]
O=C1COc2ccc(-c3cc(F)cc(F)c3)nc2CN1Cc1ccccc1 | -2%[88.5 µM] | 1%[70.6 µM] | i | ? | ?
Cc1noc(-c2nc(-c3cccc(C(F)(F)F)c3)no2)n1 | 2% | -1% | i | i | 2%
